In PubChem BioAssay (EPA / NIEHS):
“And” between values parts separate entries of the source, which are not always exact repeats. Identical values can stand only once. Inconclusive results are not listed. Where a structure was tested more than once in an assay, its records may differ in their call. The source made the active and inactive calls. The calls were made as follows: active = hit-call score of the fitted dose curve at least 0.9, where 1 is the maximum; inconclusive = response in the unintended direction; inactive = score below 0.9.

Legend:
[1] = ATG_M_32_XSP1: Attagene TRANS-FACTORIAL Multi-Species (XSP1) HepG2 Assay for M32 Transcription Factor (Internal Marker) (AID 2283799)
Summary of the method: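 HepG2 cells transiently transfected with multi-species TRANS reporter units, dosed 24 h with 3 nM 6-alpha-fluorotestosterone present. Internal-marker reporter mRNA quantified by RT-PCR and capillary electrophoresis; positive-direction fit versus DMSO.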

[2] = target: Peroxisome proliferator-activated receptor gamma (Homo sapiens) (UniProt P37231); test: ATG_hPPARg_XSP1: Attagene TRANS-FACTORIAL Multi-Species (XSP1) HepG2 Assay for human Peroxisome Proliferator-activated Receptor gamma (PPARg) (AID 2283800)
Summary of the method: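 HepG2 cells transiently transfected with GAL4-UAS reporter units carrying chimeric NR-Gal4 proteins; 3 nM 6-alpha-fluorotestosterone present. After 24 h dosing, reporter mRNA quantified by RT-PCR and capillary electrophoresis; gain of signal relative to DMSO.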

[3] = system: zebrafish Peroxisome Proliferator-activated Receptor gamma (PPARg), gene 557037; test: ATG_zfPPARg_XSP1: Attagene TRANS-FACTORIAL Multi-Species (XSP1) HepG2 Assay for zebrafish Peroxisome Proliferator-activated Receptor gamma (PPARg) (AID 2283801)
Summary of the method: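 HepG2 cells transiently transfected with GAL4-UAS reporter units including a zebrafish PPARg–GAL4 chimera, dosed 24 h with 3 nM 6-alpha-fluorotestosterone present. Reporter mRNA quantified by RT-PCR, FAM labelling, HpaI digestion and capillary electrophoresis; induction versus DMSO.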

[4] = target: mouse Peroxisome Proliferator-activated Receptor gamma (PPARg), Pparg (gene 19016) (UniProt P37238); test: ATG_mPPARg_XSP1: Attagene TRANS-FACTORIAL Multi-Species (XSP1) HepG2 Assay for mouse Peroxisome Proliferator-activated Receptor gamma (PPARg) (AID 2283802)
Chain of mouse Peroxisome Proliferator-activated Receptor gamma (PPARg), Pparg (gene 19016) (P37238 whole entry, looked up, the tested form may be a part): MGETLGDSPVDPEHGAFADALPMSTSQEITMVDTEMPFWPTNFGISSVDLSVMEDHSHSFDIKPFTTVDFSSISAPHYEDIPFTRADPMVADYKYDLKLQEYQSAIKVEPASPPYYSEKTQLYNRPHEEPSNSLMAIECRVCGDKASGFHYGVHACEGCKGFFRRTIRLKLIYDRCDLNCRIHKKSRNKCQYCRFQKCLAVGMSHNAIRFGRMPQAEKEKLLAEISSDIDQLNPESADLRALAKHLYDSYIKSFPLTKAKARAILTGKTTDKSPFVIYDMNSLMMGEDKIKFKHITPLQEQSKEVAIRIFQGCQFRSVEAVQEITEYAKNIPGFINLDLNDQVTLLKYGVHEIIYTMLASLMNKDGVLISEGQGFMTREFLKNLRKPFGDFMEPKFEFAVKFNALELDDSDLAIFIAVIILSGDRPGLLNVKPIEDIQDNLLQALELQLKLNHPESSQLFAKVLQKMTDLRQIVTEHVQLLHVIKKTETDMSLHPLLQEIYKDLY
Summary of the method: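 HepG2 cells transiently transfected with GAL4-UAS reporter units driven by mouse PPARg–GAL4 chimera; 3 nM 6-alpha-fluorotestosterone present. After 24 h dosing, reporter mRNA quantified by RT-PCR, fluorescent labelling and capillary electrophoresis; gain of signal versus DMSO.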

[5] = target: Nuclear receptor subfamily 1 group I member 2 (Mus musculus) (UniProt O54915); test: ATG_mPXR_XSP1: Attagene TRANS-FACTORIAL Multi-Species (XSP1) HepG2 Assay for mouse Pregnane X Receptor (PXR) (AID 2283803)
Summary of the method: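 Transiently transfected HepG2 cells expressing a receptor-Gal4 chimera drive a GAL4-UAS reporter; 3 nM 6-alpha-fluorotestosterone included. Reporter mRNA read 24 h post-dose by RT-PCR and capillary electrophoresis; gain of signal relative to DMSO.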

[6] = target: human Thyroid hormone Receptor alpha (TRa), THRA (gene 7067) (UniProt P10827); test: ATG_hTRa_XSP1: Attagene TRANS-FACTORIAL Multi-Species (XSP1) HepG2 Assay for human Thyroid hormone Receptor alpha (TRa) (AID 2283805)
Chain of human Thyroid hormone Receptor alpha (TRa), THRA (gene 7067) (P10827 whole entry, looked up, the tested form may be a part): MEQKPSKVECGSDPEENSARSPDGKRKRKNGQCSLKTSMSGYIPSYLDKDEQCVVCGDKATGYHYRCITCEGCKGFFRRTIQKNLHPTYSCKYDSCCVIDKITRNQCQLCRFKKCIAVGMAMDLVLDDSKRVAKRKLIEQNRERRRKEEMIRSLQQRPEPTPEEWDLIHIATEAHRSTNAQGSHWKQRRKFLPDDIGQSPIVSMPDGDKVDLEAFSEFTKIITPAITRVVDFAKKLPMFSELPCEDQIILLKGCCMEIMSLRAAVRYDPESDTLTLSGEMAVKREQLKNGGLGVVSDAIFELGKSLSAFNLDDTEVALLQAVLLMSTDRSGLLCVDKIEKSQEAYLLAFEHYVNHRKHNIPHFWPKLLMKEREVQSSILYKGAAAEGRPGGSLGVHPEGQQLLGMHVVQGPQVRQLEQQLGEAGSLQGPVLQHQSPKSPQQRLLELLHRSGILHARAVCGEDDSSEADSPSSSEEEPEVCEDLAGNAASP
Summary of the method: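 HepG2 cells transiently transfected with GAL4-UAS reporter units expressing chimeric NR-Gal4 proteins, dosed 24 hours with 3 nM 6-alpha-fluorotestosterone present. Reporter mRNA measured by RT-PCR and capillary electrophoresis; gain of signal fitted versus DMSO.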

[7] = system: turtle Thyroid Hormone Receptor, alpha (TRa), gene 101949057; test: ATG_trTRa_XSP1: Attagene TRANS-FACTORIAL Multi-Species (XSP1) HepG2 Assay for turtle Thyroid Hormone Receptor, alpha (TRa) (AID 2283806)
Summary of the method: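 HepG2 cells transiently transfected with GAL4-UAS reporter units and chimeric receptor-Gal4 constructs, with 3 nM 6-alpha-fluorotestosterone present. Reporter mRNA was quantified 24 h after dosing by RT-PCR, 6-FAM labelling and capillary electrophoresis; gain of signal versus DMSO.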

[8] = target: zebrafish Thyroid Hormone Receptor alpha (TRa), thraa (gene 30670) (UniProt Q98867); test: ATG_zfTRa_XSP1: Attagene TRANS-FACTORIAL Multi-Species (XSP1) HepG2 Assay for zebrafish Thyroid Hormone Receptor alpha (TRa) (AID 2283807)
Chain of zebrafish Thyroid Hormone Receptor alpha (TRa), thraa (gene 30670) (Q98867 whole entry, looked up, the tested form may be a part): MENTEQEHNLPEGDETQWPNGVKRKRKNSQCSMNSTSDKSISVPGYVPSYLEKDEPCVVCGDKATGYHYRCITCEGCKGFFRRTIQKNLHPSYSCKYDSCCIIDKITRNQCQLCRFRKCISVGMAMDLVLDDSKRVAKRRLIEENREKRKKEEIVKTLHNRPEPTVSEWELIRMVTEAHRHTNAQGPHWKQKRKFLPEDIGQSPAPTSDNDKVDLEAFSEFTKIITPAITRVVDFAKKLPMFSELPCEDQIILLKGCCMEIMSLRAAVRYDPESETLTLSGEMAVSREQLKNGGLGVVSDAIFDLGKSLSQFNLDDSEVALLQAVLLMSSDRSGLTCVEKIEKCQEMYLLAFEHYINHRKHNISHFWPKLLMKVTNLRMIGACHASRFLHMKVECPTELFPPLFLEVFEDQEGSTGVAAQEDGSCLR
Summary of the method: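 HepG2 cells transiently transfected with GAL4-UAS reporter units including a zebrafish TRa–Gal4 chimera, dosed 24 h with 3 nM 6-alpha-fluorotestosterone present. Reporter mRNA quantified by RT-PCR and capillary electrophoresis; gain versus DMSO.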

[9] = target: human Thyroid hormone Receptor beta (TRb), THRB (gene 7068) (UniProt P10828); test: ATG_hTRb_XSP1: Attagene TRANS-FACTORIAL Multi-Species (XSP1) HepG2 Assay for human Thyroid hormone Receptor beta (TRb) (AID 2283808)
Chain of human Thyroid hormone Receptor beta (TRb), THRB (gene 7068) (P10828 whole entry, looked up, the tested form may be a part): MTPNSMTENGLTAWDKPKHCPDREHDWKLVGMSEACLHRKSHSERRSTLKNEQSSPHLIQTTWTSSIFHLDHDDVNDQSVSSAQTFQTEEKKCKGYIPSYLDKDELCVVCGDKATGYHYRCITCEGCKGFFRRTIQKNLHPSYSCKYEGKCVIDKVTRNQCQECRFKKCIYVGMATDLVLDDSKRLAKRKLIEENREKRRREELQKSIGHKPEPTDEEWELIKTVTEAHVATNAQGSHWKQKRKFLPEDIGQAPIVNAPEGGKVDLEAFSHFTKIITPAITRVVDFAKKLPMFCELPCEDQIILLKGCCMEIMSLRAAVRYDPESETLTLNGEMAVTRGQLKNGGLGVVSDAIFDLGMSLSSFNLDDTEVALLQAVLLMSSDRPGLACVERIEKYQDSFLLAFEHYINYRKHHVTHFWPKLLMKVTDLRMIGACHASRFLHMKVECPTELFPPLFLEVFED
Summary of the method: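 HepG2 cells transiently transfected with reporter units driving GAL4-UAS reporters for chimeric NR-Gal4 proteins; 24 h chemical exposure with 3 nM 6-alpha-fluorotestosterone present. Reporter mRNA quantified by RT-PCR and capillary electrophoresis, gain of signal versus DMSO.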

[10] = target: zebrafish Thyroid Hormone Receptor beta (TRb), thrb (gene 30607) (UniProt Q9PVE4); test: ATG_zfTRb_XSP1: Attagene TRANS-FACTORIAL Multi-Species (XSP1) HepG2 Assay for zebrafish Thyroid Hormone Receptor beta (TRb) (AID 2283809)
Chain of zebrafish Thyroid Hormone Receptor beta (TRb), thrb (gene 30607) (Q9PVE4 whole entry, looked up, the tested form may be a part): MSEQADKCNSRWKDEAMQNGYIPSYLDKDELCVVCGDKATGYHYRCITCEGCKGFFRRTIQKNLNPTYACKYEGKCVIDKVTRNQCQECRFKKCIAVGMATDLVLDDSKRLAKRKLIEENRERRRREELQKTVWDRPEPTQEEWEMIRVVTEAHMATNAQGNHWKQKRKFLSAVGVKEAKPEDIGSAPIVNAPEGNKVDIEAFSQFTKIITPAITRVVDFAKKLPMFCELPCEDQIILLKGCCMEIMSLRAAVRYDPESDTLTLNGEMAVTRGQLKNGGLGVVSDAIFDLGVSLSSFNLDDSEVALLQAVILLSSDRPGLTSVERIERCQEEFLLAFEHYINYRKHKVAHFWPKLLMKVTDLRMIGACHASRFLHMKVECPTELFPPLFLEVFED
Summary of the method: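 HepG2 cells transiently transfected with multiplexed GAL4-UAS reporter units expressing chimeric zebrafish TRb–Gal4. Dosed 24 h with 3 nM 6-alpha-fluorotestosterone present; reporter mRNA measured by RT-PCR, HpaI digestion and capillary electrophoresis; gain of signal versus DMSO.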

[11] = ATG_XTT_Cytotoxicity_XSP1: Cytotoxicity Assessment in the Attagene TRANS-FACTORIAL Multi-Species (XSP1) HepG2 Assay (AID 2283810)
Summary of the method: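 XTT viability readout taken at 24 hours post-dosing in HepG2 liver cells co-treated with 3 nM 6-alpha-fluorotestosterone. Signal loss relative to DMSO controls reflects cytotoxicity.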

[12] = ATG_M_06_XSP2: Attagene TRANS-FACTORIAL Multi-Species (XSP2) HepG2 Assay for M06 Transcription Factor (Internal Marker) (AID 2283811);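 also: hits are increases in signal above the DMSO baseline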
Summary of the method: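 HepG2 cells transiently transfected with GAL4-UAS multi-reporter constructs, dosed 24 h with 3 nM 6-alpha-fluorotestosterone plus 1.5 nM norgestrel present to stimulate androgen receptor. Reporter mRNA quantified by RT-PCR, 6-FAM labelling, HpaI digestion and capillary electrophoresis; gain-of-signal fitted versus DMSO baseline.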

[13] = system: turtle Estrogen Receptor (ERa), gene 101933533; test: ATG_trERa_XSP2: Attagene TRANS-FACTORIAL Multi-Species (XSP2) HepG2 Assay for turtle Estrogen Receptor (ERa) (AID 2283812);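 also: human HepG2 liver cells transiently expressing turtle ERa-Gal4 chimeric receptor; actives raise reporter signal above DMSO so AC50 reflects agonist activity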
Summary of the method: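 HepG2 cells transiently transfected with GAL4-UAS reporter units expressing turtle ERa-Gal4 chimera. Reporter mRNA measured after 24 h dosing by RT-PCR, fluorescent labelling and capillary electrophoresis; gain of signal fitted versus DMSO.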

[14] = target: Estrogen receptor beta (Homo sapiens) (UniProt Q92731); test: ATG_hERb_XSP2: Attagene TRANS-FACTORIAL Multi-Species (XSP2) HepG2 Assay for human Estrogen Receptor (ERb) (AID 2283813);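 also: actives raise reporter mRNA above DMSO so AC50 reflects agonist induction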
Chain of Estrogen receptor beta (Homo sapiens) (Q92731 whole entry, looked up, the tested form may be a part): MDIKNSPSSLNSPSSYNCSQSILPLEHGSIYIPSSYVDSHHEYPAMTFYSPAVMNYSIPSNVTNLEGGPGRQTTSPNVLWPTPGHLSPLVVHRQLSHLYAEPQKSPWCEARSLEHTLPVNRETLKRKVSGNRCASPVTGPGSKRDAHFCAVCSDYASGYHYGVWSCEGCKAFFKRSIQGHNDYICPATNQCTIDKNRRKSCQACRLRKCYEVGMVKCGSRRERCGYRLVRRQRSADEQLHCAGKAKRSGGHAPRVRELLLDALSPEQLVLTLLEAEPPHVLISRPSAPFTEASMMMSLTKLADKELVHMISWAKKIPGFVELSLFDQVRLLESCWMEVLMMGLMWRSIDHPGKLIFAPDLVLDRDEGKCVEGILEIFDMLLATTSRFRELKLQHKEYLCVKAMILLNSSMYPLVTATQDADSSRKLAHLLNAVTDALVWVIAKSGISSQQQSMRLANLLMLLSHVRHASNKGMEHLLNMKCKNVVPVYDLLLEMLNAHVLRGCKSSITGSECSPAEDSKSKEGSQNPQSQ
Summary of the method: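 HepG2 cells transiently transfected with GAL4-UAS reporter units and chimeric human ERb-Gal4, 24 h exposure. Reporter mRNA quantified by RT-PCR with FAM labelling, HpaI digestion and capillary electrophoresis; gain of signal versus DMSO.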

[15] = target: GAL4 Transcription Factor (Internal Marker), GAL4 (gene 855828) (UniProt P04386); test: ATG_GAL4_XSP2: Attagene TRANS-FACTORIAL Multi-Species (XSP2) HepG2 Assay for GAL4 Transcription Factor (Internal Marker) (AID 2283814);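 also: GAL4 reporter mRNA background control in MRTU transfected cells not a receptor target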
Chain of GAL4 Transcription Factor (Internal Marker), GAL4 (gene 855828) (P04386 whole entry, looked up, the tested form may be a part): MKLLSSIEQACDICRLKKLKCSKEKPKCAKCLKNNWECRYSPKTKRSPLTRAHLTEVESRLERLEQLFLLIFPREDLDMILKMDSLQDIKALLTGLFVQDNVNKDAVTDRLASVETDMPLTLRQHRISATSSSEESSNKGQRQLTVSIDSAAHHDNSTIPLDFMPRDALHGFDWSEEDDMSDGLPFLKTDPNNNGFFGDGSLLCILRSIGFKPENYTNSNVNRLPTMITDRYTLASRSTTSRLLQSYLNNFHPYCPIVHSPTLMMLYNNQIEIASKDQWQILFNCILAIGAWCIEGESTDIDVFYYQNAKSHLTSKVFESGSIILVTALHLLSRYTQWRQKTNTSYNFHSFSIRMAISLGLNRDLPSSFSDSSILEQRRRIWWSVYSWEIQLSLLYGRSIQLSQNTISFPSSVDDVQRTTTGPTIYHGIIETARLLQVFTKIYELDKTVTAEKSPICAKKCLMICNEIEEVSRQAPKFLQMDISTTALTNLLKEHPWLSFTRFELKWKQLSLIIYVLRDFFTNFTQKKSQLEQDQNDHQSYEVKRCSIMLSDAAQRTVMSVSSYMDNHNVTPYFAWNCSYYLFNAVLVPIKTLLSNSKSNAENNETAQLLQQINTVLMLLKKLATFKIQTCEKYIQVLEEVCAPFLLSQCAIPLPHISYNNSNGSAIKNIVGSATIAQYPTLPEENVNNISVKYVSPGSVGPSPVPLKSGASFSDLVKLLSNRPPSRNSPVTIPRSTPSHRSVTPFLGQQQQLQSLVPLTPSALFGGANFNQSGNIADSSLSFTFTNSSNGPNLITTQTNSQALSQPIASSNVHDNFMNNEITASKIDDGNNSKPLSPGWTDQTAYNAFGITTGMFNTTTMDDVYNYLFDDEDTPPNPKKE
Summary of the method: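 HepG2 cells transiently transfected with GAL4-UAS reporter units, stimulated with 3 nM 6-alpha-fluorotestosterone plus 1.5 nM norgestrel, dosed 24 h. Reporter mRNA by RT-PCR/capillary electrophoresis; gain-of-signal fit versus DMSO, background control.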

[16] = target: zebrafish Estrogen Receptor (ER1), esr1 (gene 259252) (UniProt P57717); test: ATG_zfER1_XSP2: Attagene TRANS-FACTORIAL Multi-Species (XSP2) HepG2 Assay for zebrafish Estrogen Receptor (ER1) (AID 2283816)
Chain of zebrafish Estrogen Receptor (ER1), esr1 (gene 259252) (P57717 whole entry, looked up, the tested form may be a part): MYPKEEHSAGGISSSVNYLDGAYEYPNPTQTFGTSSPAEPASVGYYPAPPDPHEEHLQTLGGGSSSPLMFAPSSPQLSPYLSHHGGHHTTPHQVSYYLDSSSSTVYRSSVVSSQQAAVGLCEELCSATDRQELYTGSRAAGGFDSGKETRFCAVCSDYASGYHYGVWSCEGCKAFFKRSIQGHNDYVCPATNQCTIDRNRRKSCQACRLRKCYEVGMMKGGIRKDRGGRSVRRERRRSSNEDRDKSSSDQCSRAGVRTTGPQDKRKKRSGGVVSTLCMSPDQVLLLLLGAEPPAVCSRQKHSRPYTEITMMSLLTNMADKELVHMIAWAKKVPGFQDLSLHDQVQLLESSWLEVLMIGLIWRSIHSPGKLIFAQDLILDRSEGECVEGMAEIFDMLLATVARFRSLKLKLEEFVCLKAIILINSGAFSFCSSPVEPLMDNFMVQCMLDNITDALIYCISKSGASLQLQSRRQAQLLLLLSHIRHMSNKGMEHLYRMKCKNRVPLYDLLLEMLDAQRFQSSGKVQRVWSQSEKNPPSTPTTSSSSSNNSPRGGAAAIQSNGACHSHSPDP
Summary of the method: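 HepG2 cells transiently transfected with a GAL4-UAS reporter and a chimeric zebrafish ER1-Gal4 construct, dosed 24 h. Reporter mRNA quantified by RT-PCR, labelling, HpaI digestion and capillary electrophoresis, relative to DMSO.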

[17] = target: chicken Estrogen Receptor (ERa), ESR1 (gene 396099) (UniProt P06212); test: ATG_chERa_XSP2: Attagene TRANS-FACTORIAL Multi-Species (XSP2) HepG2 Assay for chicken Estrogen Receptor (ERa) (AID 2283817);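 also: actives raise reporter signal above DMSO so AC50 reflects ER activation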
Chain of chicken Estrogen Receptor (ERa), ESR1 (gene 396099) (P06212 whole entry, looked up, the tested form may be a part): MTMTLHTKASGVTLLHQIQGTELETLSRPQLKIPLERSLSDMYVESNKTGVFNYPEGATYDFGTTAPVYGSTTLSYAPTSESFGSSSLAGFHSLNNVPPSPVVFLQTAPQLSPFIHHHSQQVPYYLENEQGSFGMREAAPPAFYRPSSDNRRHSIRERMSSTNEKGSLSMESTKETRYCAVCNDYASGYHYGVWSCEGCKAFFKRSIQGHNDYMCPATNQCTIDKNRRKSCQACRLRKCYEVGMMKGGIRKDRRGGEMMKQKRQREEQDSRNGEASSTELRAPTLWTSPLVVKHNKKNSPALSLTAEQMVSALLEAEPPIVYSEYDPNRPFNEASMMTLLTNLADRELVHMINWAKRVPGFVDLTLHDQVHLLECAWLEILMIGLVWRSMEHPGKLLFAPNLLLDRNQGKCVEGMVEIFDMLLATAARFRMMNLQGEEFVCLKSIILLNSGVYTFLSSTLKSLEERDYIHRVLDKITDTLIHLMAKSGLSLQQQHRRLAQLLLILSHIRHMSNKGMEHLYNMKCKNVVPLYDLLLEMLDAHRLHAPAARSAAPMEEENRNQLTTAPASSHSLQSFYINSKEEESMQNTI
Summary of the method: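 HepG2 cells transiently transfected with multiplexed GAL4-UAS reporter units expressing chimeric chicken ERa-Gal4; 24 h compound exposure. Reporter mRNA measured by RT-PCR with 6-FAM labelling, HpaI digestion and capillary electrophoresis; gain-of-signal fitted versus DMSO.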

[18] = target: frog Thyroid hormone Receptor alpha (TRa), thra-a (gene 397942) (UniProt P15204); test: ATG_frTRa_XSP1: Attagene TRANS-FACTORIAL Multi-Species (XSP1) HepG2 Assay for frog Thyroid hormone Receptor alpha (TRa) (AID 2283804)
Summary of the method: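 HepG2 cells transiently transfected with frog TRa-GAL4 chimeric reporter units, dosed 24 hr with 3 nM 6-alpha-fluorotestosterone present; reporter mRNA quantified by RT-PCR, fluorescent labelling and capillary electrophoresis, gain of signal versus DMSO.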

[19] = ATG_M_19_XSP1: Attagene TRANS-FACTORIAL Multi-Species (XSP1) HepG2 Assay for M19 Transcription Factor (Internal Marker) (AID 2283798)
Summary of the method: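 HepG2 cells transiently transfected with multiplexed GAL4-UAS reporter units, dosed 24 h with 3 nM 6-alpha-fluorotestosterone present for partial AR stimulation. Reporter mRNA measured by RT-PCR with capillary electrophoresis; gain-of-signal fitted relative to DMSO.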

Measured: AC50

COP(=S)(OC)Oc1ccc(SC)c(C)c1
inactive: [1] | [3] | [6] | [7] | [8] | [9] | [10] | [11] | [12] | [14] | [15] | [16]
active: [2] 22.5 µM | [4] 41.5 µM | [5] 8.91 µM | [13] 5.17 µM | [17] 27.5 µM

Oc1ccc(Cl)cc1Cc1ccccc1
inactive: [3] | [5] | [18] | [6] | [7] | [8] | [9] | [10] | [11] | [12] | [13] | [14] | [15] | [17]
active: [4] 10.1 µM

CCCN(CCOc1c(Cl)cc(Cl)cc1Cl)C(=O)n1ccnc1
active: [2] 33.4 µM | [4] 15.8 µM | [5] 0.11 µM | [11] 100 µM
inactive: [19] | [1] | [3] | [6] | [7] | [8] | [9] | [12] | [13] | [14] | [16] | [17]

COP(=S)(OC)Oc1ccc([N+](=O)[O-])cc1
active: [13] 29.6 µM and 23.1 µM | [14] 26.8 µM | [17] 27.7 µM and 20.6 µM
inactive: [14] | [15] | [16]

O=S(=O)(O)C(F)(F)C(F)(F)C(F)(F)C(F)(F)C(F)(F)C(F)(F)C(F)(F)C(F)(F)F
inactive: [19] | [1] | [10] | [12] | [13] | [17]
active: [4] 73.1 µM | [5] 57.9 µM | [8] 140 µM | [11] 154 µM
